NPR1 antag = Natriuretic polypeptide receptor (hNpr1) antagonism - Primary qHTS | Atrial natriuretic peptide receptor 1 (Homo sapiens), P16066 | HEK293 hNpr1 GloSensor cGMP, ANP-stimulated luminescence | Potency, µM (doses to about 46.3 µM), without a hit: at the highest dose activity change, negative = inhibition, most hits filed as inhibitors | 76,000 compounds, 1.6% hits; calls by dose curve; note: nearly all actives have a fitted effect of over 60% in size
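Compound pre-incubated 30 min at room temperature on GloSensor-loaded HEK293 cells stably carrying hNpr1 and the pGS-40F cGMP biosensor. Stimulation uses hNppA at 0.1 nM final; luminescence is taken at baseline and 20 min post-agonist.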
Luciferase inh = Firefly luciferase inhibition profiling of diverse chemical library using quantitative high-throughput screening; 76,000 compounds, 2.5% hits; Potency, µM (series often up to 115 µM), usual class: inhibitors; purified P. pyralis luciferase, luminescence, biochemical; AID 1347043, 2019; Luciferin 4-monooxygenase (Photinus pyralis), P08659; note: nearly all actives have a fitted effect of over 65% in size
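Cell-free enzyme assay, 10nM P. pyralis luciferase, luciferin and ATP each at 10uM. Inhibition profiled over a 6-point titration, read as luminescence.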
HEK cytotox = Cytotoxic Profiling in HEK 293 Cell Line of Diverse Libraries Using Quantitative High-Throughput Screening | HEK 293 viability, ATP luminescence (CellTiter-Glo), 48-72 h | Potency, µM (doses to about 115 µM), inactives show top-dose activity change, negative = cytotoxicity, usual class: inhibitors | 94,000 compounds, 6.6% hits | AID 1345083, 2018; note: nearly all actives have a fitted effect of over 60% in size
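HEK 293 seeded at 250 cells/well receive compound via pintool. After 48 or 72 hr at 37 degree Celsius, 5% CO2 and 95% humidity, CellTiter-Glo is dispensed and luminescence read following 10 min at room temperature.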
3T3 cytotox = Cytotoxic Profiling in NIH 3T3 Cell Line of Diverse Libraries Using Quantitative High-Throughput Screening. NIH 3T3 viability, CellTiter-Glo ATP luminescence, 48-72 h. Potency, µM (titrated, usually from 96.7 µM), without a hit: top-dose activity change, negative = cytotoxicity, most hits filed as inhibitors. 94,000 compounds, 4.3% hits; note: nearly all actives have a fitted effect of over 55% in size
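Viability of NIH 3T3 cells after 48 or 72 hr compound treatment at 37 °C was assessed by CellTiter-Glo, with luminescence imaged following a 10 min room-temperature step.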
Active calls of the source: *; i = inactive; ? = inconclusive; . = no result given; [ ] = another dose, or the depositor's remark. In the library only some 11% were active in any assay of this set; here they are far more common. Unless noted, calls come from the whole dose curve; as a rule, active = well fitted curve in the direction sought with a large enough effect; inconclusive = small, poorly fitted or top-dose-only effect, or another doubt; inactive = no such curve, though single readings can be large; an effect the other way counts as inactive or inconclusive. % is set by controls: 0 for no effect and ±100 for the full control effect; potency is the fitted concentration of half-maximal effect.

SMILES	NPR1 antag	Luciferase inh	HEK cytotox	3T3 cytotox
COc1ccc2c(c1)CCN=C2C[C@H]1CN(C(=O)C2CC2)CC[C@H]1CC(=O)O	2%[70.6 µM]	i	3%[172 µM]	i
Cc1ccccc1C(=O)N1CCCC1C(=O)N1CCCC1c1nc2ccncc2[nH]1 (stereo not given)	.	.	i	i
CC(C)(C)c1nc(C(=O)NCCc2ccc(Cl)cc2)n2ccccc12	.	.	-24%	?
CCN(C(=O)Cn1cccc1-c1nc(-c2ccc(OC)c(F)c2)no1)c1ccccc1	-3%	i	45µM*	?
Cc1ccc([S+](=O)([O-])N2CCC(C(=O)N3CCC(c4nc5ncccc5[nH]4)CC3)C2)cc1 (stereo not given)	.	.	-6%	1%
COc1ccc(-c2cc(-c3cccnc3OC)cn3cncc23)cc1	-20%[70.6 µM]	i	?	35µM*
O=C1CCC2(CCN(C/C=C/c3ccccc3)CC2)CN1CCCn1ccnc1	-1%	i	?	?
OC[C@@H]1CN(CC2CC2)C[C@H]1c1nc(-c2ccncc2)no1	0%	35µM*	-3%	-11%
O[C@H]1CN[C@H](c2nc(-c3ccc(OC(F)(F)F)cc3)no2)C1	-18%[70.6 µM]	32µM*	?	-26%[174 µM]
Clc1cc(Cl)cc(NC2CNC2)c1	.	.	63µM*	56µM*
COc1ccc(-c2cccc(C(=O)N3CCC(NC(=O)c4cccnc4)CC3)c2)nn1	.	.	3%	-4%
Cc1noc(C)c1-c1cc2c(cc(C)n2CCN(C)C)c(-c2ccccc2O)n1	0%[70.6 µM]	i	45µM*	32µM*
O=C(CNC(=O)c1cccc(-c2ccc(C(F)(F)F)cc2)c1)NCc1cccc(Cl)c1	.	.	28µM*	?
O=C(Nc1ccc(Cl)cc1)C1=NO[C@@H]2CN(c3ccccn3)C[C@H]12	3%[70.6 µM]	i	?	-20%[138 µM]
Cc1cc(C)c(CNC(=O)c2nc(-c3ccc(CN(C)C)cc3)cc3[nH]ccc23)c(=O)[nH]1	5%[70.6 µM]	?	?	100µM*
Cc1cc(Cl)ccc1-c1ccccc1CN	.	.	?	22µM*
N#Cc1cccc(-c2cn3cc(C(=O)NCc4cccc(Cl)c4)nc3s2)c1	.	.	?	-16%
O=C(Nc1ccccc1)N1CCC(c2nn(-c3ccccn3)c(=O)[nH]2)CC1	.	.	i	-15%
CNC(=O)CCn1ncc2cc(OCc3ccccc3-c3ccccc3F)ccc21	-20%[70.6 µM]	?	100µM*	79µM*
Cc1sc2ccn(C)c(=O)c2c1C(=O)N1CCN(c2ccc(F)cc2)CC1	-8%	i	?	4%
Cc1noc2c(NCCN(C)C)cc(-c3ccc(F)cc3)nc12	1%[70.6 µM]	i	?	40µM*
O[C@@H]1C[C@@H](c2nc(-c3ccc(OC(F)(F)F)cc3)no2)N(C2CCOCC2)C1	-10%[70.6 µM]	40µM*	?	?
COc1ccc(CN2Cc3[nH]cnc3C[C@H]2c2nc(-c3ccc(F)c(Cl)c3)no2)cc1	-13%	i	?	?
COC(=O)N(C)Cc1cccc(N2CCN([S+](=O)([O-])c3c(Cl)cccc3Cl)CC2)c1F	.	.	14µM*	?
COc1ccc([C@H]2C[C@@H](O)[C@@H](O)[C@@H]2NCc2ccccc2)cc1	?	i	-23%[172 µM]	1%[174 µM]
CCN1c2cc(C(=O)NCCC3=CCCCC3)ccc2C(=O)N2CCCCC21 (stereo not given)	-10%	i	45µM*	?
Fc1ccccc1CN1CCNc2cc(Nc3ccccc3)ncc2C1	-3%[70.6 µM]	20µM*	112µM*	50µM*

Assay outcomes: PubChem, National Center for Advancing Translational Sciences (NCATS)
